Read-outs that look alike come from different tables or passages of the source. The whole screen tested about 13,000 compounds, of which about 3,200 (25%) showed an effect of 50% or more. The list shows a part of the results.
Tested on: P. falciparum stage V gametocytes
Design: BacTiter-Glo ATP luminescence viability of purified stage V gametocytes in 384-well plates, per cent inhibition versus DMSO
Conditions: 48 h, 5 µM, inhibitor

Compound	% Inhibition	% Inhibition (% Inhibition)
N#Cc1ccc(N(CCOc2ccc(Cl)cc2)Cc2ccccc2C(F)(F)F)cc1C(F)(F)F [TCMDC-132794]	-24.46%	
N#Cc1ccc(CN2CCC(Oc3ccc(NC(=O)c4cccs4)cc3)C2)cc1 (stereo not drawn) [TCMDC-133959]	8.963%	
N#Cc1cccc(NC(=O)Nc2cccc(-c3cccc(-c4nc5ccc(C(F)(F)F)cc5[nH]4)c3)c2)c1 [TCMDC-133195]	-34.96%	
Cc1[nH]c(C)c(-c2ccc(-c3ccc(Cl)cc3)nc2)c(=O)c1Cl [TCMDC-136301]	72.82%	
COc1c(C2CCN(CCN3CCC(NC(=O)c4ccc(-c5ccc(C(F)(F)F)cc5)cc4)CC3)CC2)ccc2c1CCCC2 [TCMDC-138857]	16.95%	
COc1ccc2c(c1CNCCCCCCNCc1c(OC)ccc3c1CCCC3)CCCC2 [TCMDC-137817]	117.4%	
CN(C)S(=O)(=O)c1ccc(N2C(=O)C3C(C2=O)C2(c4ccccc4)C(=O)C3(c3ccccc3)C(c3ccccc3)=C2c2ccccc2)cc1 (stereo not drawn) [TCMDC-132095]	-66.42%	
O=C(/C=C/c1ccc(Cl)c(Cl)c1)NC1CCC(CN2CCC(c3coc4ccccc34)CC2)CC1 (stereo not drawn) [TCMDC-140260]	-37.97%	
O=C(Nc1ccc(OC2CCN(Cc3ccc(F)cc3)C2)cc1)c1ccco1 (stereo not drawn) [TCMDC-133758]	44.14%	
COc1ccccc1C1CC(c2ccccc2)=NN1C(=O)c1ccccc1 (stereo not drawn) [TCMDC-123702]	28.29%	
Cc1cccc2nc(-c3cccc(-c4cccc(CNCCc5cccn5C)c4)c3)[nH]c12.O=C(O)C(F)(F)F [TCMDC-132685]	-19.68%	
CCCc1cc(Cc2cnc(N)nc2N)cc(CCC)c1OCCCCC(=O)O [TCMDC-137293]	-0.4294%	
CCS(=O)(=O)Nc1ccc2[nH]cc(C3CCN(CCC4CCN(C(=O)/C=C/c5ccc(Cl)c(Cl)c5)CC4)CC3)c2c1 [TCMDC-139930]	78.45%	
Cc1cc(N[C@@H](Cc2ccccc2)C(=O)NC2CCCC2)nc(NCCCOC(C)C)n1 [TCMDC-134821]	40.66%	
Cc1cc(N[C@@H](Cc2ccccc2)C(=O)Nc2ccccc2)nc(NCCc2cccnc2)n1 [TCMDC-134820]	59.14%	
Cc1cccc(S(=O)(=O)Nc2cccc(CCN3CCC(N4CCCCC4)CC3)c2)c1 [TCMDC-134087]	26.17%	
CCNc1cc(C(=O)N[C@@H](Cc2ccccc2)[C@H](O)CNCc2ccc3c(c2)OCCO3)cc(N2CCCCS2(=O)=O)c1 [TCMDC-135189]	-0.5627%	
CC(=O)c1cccc(NC(=O)N2CCCN(CCCCCNC(=O)/C=C/c3ccc(Cl)c(Cl)c3)CC2)c1 [TCMDC-135752]	-19.76%	
COc1ccc(CCNCc2ccc3c(C)cc(N)nc3c2)cc1 [TCMDC-138096]	41.14%	
Cc1cc2c(cc1C(F)(F)F)N(C(=O)Nc1cccc(C(=O)NC3CCN(Cc4ccccc4)CC3)c1)CC2 [TCMDC-139972]	-14.42%	
NC(=O)C1CCN(Cc2cccc(-c3cccc(-c4nc5cc(C(F)(F)F)ccc5[nH]4)c3)c2)CC1.O=C(O)C(F)(F)F [TCMDC-132696]	-65.64%	

Compound	% Inhibition	% Inhibition (% Inhibition)
CCCCC(=O)Nc1cc(=O)[nH]c2nc(-c3ccc(Cl)cc3)nn12 [TCMDC-125002]	1.203%	
CN1CCN(CCCN(Cc2cccc(-c3cccc(CNC4CCCC4)c3)c2)C(=O)CCC2CCCC2)CC1 [TCMDC-140555]	119.1%	
N=C(N)CCN(Cc1ccc(Cl)cc1)c1ccc(Cl)cc1 [TCMDC-131840]	54.29%	
CC1(C)N=C(N)N=C(N)N1CCc1ccccc1 [TCMDC-125516]	9.542%	
Cc1cccc2[nH]c(-c3cccc(-c4ccc(NC(=O)c5cnccc5C(F)(F)F)cc4)c3)nc12 [TCMDC-137119]	66.25%	
CCn1c(-c2nonc2N)nc2c(-c3cccc(Cl)c3)ncc(OCCCNCc3cnc(C)nc3N)c21 [TCMDC-135956]	99.17%	
CN1CCC(NCc2cccc(-c3ccc(S(=O)(=O)NCCc4ccccn4)cc3)c2)CC1 [TCMDC-132214]	81.33%	
C=C[C@H]1CN2CC[C@H]1C[C@H]2[C@H](O)c1ccnc2ccc(OC)cc12 [TCMDC-125479]		-1.021%
COc1ccc(-c2cc(C(=O)N[C@@H](Cc3ccccc3)C(=O)NCCN3CCCCC3)ccc2O)cc1 [TCMDC-140804]	32.57%	
Cc1cc(C(=O)CN2C(=O)NC(C)(c3ccc4ccccc4c3)C2=O)c(C)n1Cc1ccco1 (stereo not drawn) [TCMDC-125044]	-21.37%	
COc1ccc(N2CCN(CCCCNC(=O)c3ccc(NC(=O)c4cccc(Cl)c4)cc3)CC2)c(OC)c1 [TCMDC-138183]	74.19%	
COc1ccc(CNCc2cccc(-c3csc(-c4nc5ccccc5[nH]4)c3)c2)cc1 [TCMDC-132734]	-55.02%	
OC1(Cc2ccccc2)CCN(Cc2cccc(-c3c[nH]c4nc(NC5CCCC5)ncc34)c2)CC1 [TCMDC-133773]	-59.82%	
CC(C)CCNC(=O)[C@@H]1[C@H]2C(=O)N(C3CCCCC3)C(=O)[C@H]2[C@H]2C=C[C@@H]3C(c4ccc(C(C)(C)C)cc4)=NO[C@@H]3N21 [TCMDC-139763]	-31.5%	
NC1CCN(Cc2ccc(-c3ccc(-c4nc5ccccc5[nH]4)cc3)cc2)C1.O=C(O)C(F)(F)F (stereo not drawn) [TCMDC-133868]	102.2%	
C=CCn1c(=N)c(C(=O)NC2CCCCC2)cc2c(=O)n3cccc(C)c3nc21 [TCMDC-125083]	96.68%	
COc1ccc(CNC2CCN(C)CC2)cc1-c1ccc(S(=O)(=O)NCC2CCCO2)s1 (stereo not drawn) [TCMDC-132478]	30.18%	
CC[C@H](C)CNC(=O)c1ccnc(-c2ccc(CN3CCC(N4CCCC4)CC3)cc2)c1 [TCMDC-134250]	36.18%	
COc1ccc2ncc(Cl)c(CCN3CCC(NCc4ccc5c(n4)NC(=O)CS5)CC3)c2c1 [TCMDC-141807]	-3.776%	
CNc1ccc(CNCc2ccc(-c3ccc(-c4nc5ccc(F)cc5[nH]4)cc3)cc2)cc1 [TCMDC-132980]	-78.33%	
CC12CN3CC(C)(CN(C1)C3c1cc(Br)ccc1O)C2O (stereo not drawn) [TCMDC-123838]	-31.33%	
